Compound activity as filed in PubChem BioAssay.
MCF10A rereplic – induces DNA re-replication in MCF 10a normal breast cells. 2.9% of 350,000 active. Potency, µM (titrated, usually from 46.1 µM), without a hit: top-dose activity, positive = re-replication, actives largely listed as activators. MCF 10A DNA re-replication, Hoechst nuclear intensity, 48 h; also: % of control where 0% means no effect; nearly all actives have a fitted effect of over 50% in size
ELG1 DNA repair – blocks ELG1-dependent DNA repair in HEK293T cells; HEK293T ELG1-luciferase reporter, luminescence, 16 h; DNA damage induced by 5-fluorouridine; Potency, µM (series often up to 46.1 µM), without a hit: at the highest dose activity change, negative = inhibition, actives largely listed as inhibitors; 2.3% of 330,000 active; AID 504467; also: % is scaled to controls: 0 for no effect and ±100 for the full control effect; nearly all actives have a fitted effect of over 55% in size
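Cells (2,000 per well) received 5-fluorouridine plus test compound or DMSO and were incubated 16 hr at 37 °C, 5% CO2. Luciferase activity was read by luminescence 30 min after ONE-Glo addition; signal suppression marked inhibition of damage-induced ELG1 function.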
KB-3-1 cytotox – kills parental KB-3-1 adenocarcinoma cells | KB-3-1 viability, CellTiter-Glo ATP luminescence, 72 h | Potency, µM (top dose mostly 46.1 µM), actives largely listed as cytotoxic | 1.4% of 400,000 active; also: % is scaled to controls: 0 for no effect and ±100 for the full control effect; nearly all actives have a fitted effect of over 60% in size
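Multi-concentration cytotoxicity screen in KB-3-1 cells grown in DMEM lacking phenol red with 10% FBS. After 72 h at 37 °C with compound, ATP-dependent luminescence was recorded.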
SW480 rerep – DNA re-replication induction in SW480 cells. AID 624297. Potency, µM (titrated, usually from 46.1 µM), inactives show at the highest dose re-replication activation, most hits filed as activators. SW480 DNA re-replication, Hoechst DNA content imaging, 48 h. 1.8% of 340,000 active; also: % of control where 0% means no effect; nearly all actives have a fitted effect of over 55% in size
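SW480 cells exposed to compounds for 48 hr at 37 C, 5% CO2, then Hoechst-stained 40 min. Nuclear DNA content imaged by fluorescence scanning (405 nm excitation, 500-530 nm emission); re-replication scored as increased high-intensity nuclei.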
KB-V1 MDR tox – KB-V1 MDR subline cytotoxicity. Potency, µM (top dose mostly 46.1 µM), hits mostly cytotoxic. KB-V1 MDR cells viability, CellTiter-Glo, 72 h. AID 1347076. 3.4% of 400,000 active; also: % is scaled to controls: 0 for no effect and ±100 for the full control effect; nearly all actives have a fitted effect of over 60% in size
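In this primary screen, KB-V1 cells overexpressing P-gp are incubated with library compounds (lowest to highest concentration) for 72 h at 37 degrees C before a luminescent ATP viability read.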
* marks the source's active call; other numbers are inactive results; i = inactive; ? = inconclusive; . = no result shown; ! = a repeat was not active. Only some compounds are listed: those with a hit (about 8.2% of all), similar ones and a draw of the others. Calls follow the shape of the dose curve; as a rule, active = well fitted curve in the direction sought with a large enough effect; inconclusive = small, poorly fitted or top-dose-only effect, or another doubt; inactive = no such curve, though single readings can be large; an effect the other way counts as inactive or inconclusive. Potency is read from the fitted curve at half-maximal effect.

SMILES | MCF10A rereplic | ELG1 DNA repair | KB-3-1 cytotox | SW480 rerep | KB-V1 MDR tox
CCS(=O)(=O)CCSc1nc2ccccc2s1 | 0% | 29% | i | -10% | i
Cc1cccn2cc(-c3ccc(S(=O)(=O)N4CCOCC4)cc3)nc12 | 1% | ? | i | -4% | 2.3µM*
Cc1cccc(C)c1-n1nnnc1-c1nc2cc3ccccc3cc2[nH]c1=O | . | . | 1µM* | . | 6.5µM*
O=C(Oc1ccccc1)c1cccnc1Oc1ccccc1 | -1% | -4% | i | -4% | i
Cc1ccccc1OCC(=O)Nc1ccccc1C(=O)N1CCCCC1 | 16% | -6% | i | 0% | ?
Cc1ccccc1NC(=S)c1ccc2ccccc2n1 | 5% | ? | i | -7% | i
Cc1cc(C)n2nc(SCC(=O)Nc3cccc(C(F)(F)F)c3)nc2n1 | . | . | ? | . | 21µM*
Cc1cccc(Nc2c(-c3cccs3)nc3nc(C)cc(C)n23)c1 | . | . | i | . | i
Cn1c(=O)c(C(=O)COc2ccc(F)cc2Cl)c(N)n(Cc2ccccc2)c1=O | 12% | 23µM* | ? | ? | i
O=[N+]([O-])c1cc(S(=O)(=O)C(F)(F)F)ccc1Sc1nc2ccccc2[nH]1 | 3.7µM* | ? | ? | ? | i
COc1cc(/C=N/NC(=O)CCn2c3ccccc3c3ccccc32)cc(OC)c1OC | 1% | 18µM* | i | 5% | 4.6µM*
O=C(c1ccc2c(c1)OCO2)N1CCN(c2cccc(C(F)(F)F)c2)CC1 | 12µM* | ? | 13µM* | ? | 16µM*
COc1c(Cl)cc(Cl)cc1/C=N/NC(=O)c1nnn(-c2nonc2N)c1CN1CCC(C)CC1 | 5.8µM* | 3% | i | ? | ?
Clc1ccccc1-c1nc(N/N=C/c2cccnc2)c2ccccc2n1 | 20% | ? | i | 4% | i
Cc1cc(C)c(O)c(CN(C)Cc2cc(Cl)cc(Cl)c2O)c1 | 1.6µM* | . | ? | ? | ?
COc1ccc(-c2cn3cccnc3n2)cc1NC(=O)c1cc(OC)c(OC)c(OC)c1 | -6% | 8.2µM* | ? | -1% | i
Cc1nc2ccc(NC(=O)c3cccnc3)cc2s1 | 9% | 12% | ? | 1% | i
C1=CC2=NC34CCCCC3CC3=C(CCCC3)N4C2=CC1=NC1CCCCC1 (stereo unspecified) | ? | . | ? | ? | i
CCOc1ccccc1N(CC(=O)Nc1cccc(OC)c1)S(=O)(=O)c1ccccc1 | 27% | 0% | i | 0% | i
CCn1c(=O)cc(SCC(=O)N2CCN(c3ccccc3F)CC2)c2ccccc21 | ? | -7% | i | -3% | 23µM*!
CCC(=O)N(Cc1ccc(C)cc1)Cc1cc2cc3c(cc2[nH]c1=O)OCO3 | -5% | -15% | i | -6% | 12µM*
COc1ccc(/C=C/c2ccnc3ccccc23)cc1 | . | . | i | . | i
CC1(c2ccccc2)CC(c2ccccc2)=Nc2ccccc2N1 (stereo unspecified) | -28% | ? | i | 3% | i
COCCCNC(=O)/C=C1\Sc2ccccc2N(Cc2ccccc2F)C1=O | ? | 10% | i | 18µM* | i
COc1ccc(N(CC(=O)Nc2ccc(OC)cc2OC)S(=O)(=O)c2ccccc2)cc1 | ? | ? | i | ? | ?
SMILES | MCF10A rereplic | ELG1 DNA repair | KB-3-1 cytotox | SW480 rerep | KB-V1 MDR tox
O=C(Cn1c(=O)n(-c2ccccc2)c(=O)c2oc3ccccc3c21)Nc1ccccc1 | ? | ? | i | -4% | 15µM*
C/C=C1\COC(C(=O)NCCN2CCCC2)(C(F)(F)F)C=C1C=C1CCCCC1 (stereo unspecified) | 6.5µM* | . | i | ? | i
COc1ccccc1NC(=O)CN1C(=O)C2(SCC(=O)N2c2ccc(C)c(C)c2)c2ccccc21 (stereo unspecified) | . | . | 18µM* | . | ?
CC(C)(C)c1ccc(C(=O)Nc2ccc(NC(=O)c3ccco3)cc2)cc1 | 13µM* | 14% | i | ? | i
CCOc1ccc(N(CC(=O)Nc2ccc(C)cc2)S(=O)(=O)c2c(C)noc2C)cc1 | 12% | ? | ? | 1% | ?
O=C(NC1CCCCCC1)c1cccnc1Sc1ccccc1 | ? | 3% | i | -2% | 23µM*
CCn1c(=O)c(CCC(=O)N2CCN(c3ccccn3)CC2)c(C)c2c(C)nn(-c3ccccc3)c21 | 4% | 16µM* | i | 0% | i
CC1=C/C(=N\OS(=O)(=O)c2ccccc2)C(C(C)C)=CC1=O | 4.1µM* | ? | ? | 3.7µM* | ?
COC(=O)[C@H](C)NS(=O)(=O)C1CC1 | . | . | i | . | i
COc1ccc(-c2nn(C)c(=O)c3ccccc23)cc1NC(=O)Cn1nc(C)c2ccccc2c1=O | 16% | -11% | i | 28% | 21µM*
NC(=O)c1ccc2c(=O)n3c(-c4cc(Cl)c(N)c(Cl)c4)csc3nc2c1 | ? | 10µM* | 23µM* | 30% | i
Cc1ccc(C(NC(=O)CN2C(=O)NC3(CCCC3)C2=O)c2ccccc2)cc1 (stereo unspecified) | -2% | 6% | i | -10% | i
COC(=O)[C@@H](Cc1c[nH]c2ccccc12)NCc1ccc(B(O)O)cc1 | -36% | . | i | 1.2µM* | i
C=C(C)c1cccc(C(C)(C)NC(=O)Nc2ccc(OC)cc2)c1 | 2% | -2% | i | -3% | i
O=C1c2[nH]nc(-c3ccccc3O)c2C(c2cccc(Cl)c2)N1Cc1ccco1 (stereo unspecified) | 7.3µM* | -7% | ? | ? | 15µM*
Cc1ccc(OCC(=O)N/N=C/c2cc([N+](=O)[O-])ccc2N2CCCCC2)cc1 | 13% | -10% | i | -3% | i
CCC(C)Sc1ccc(-c2nc3ccc(C)cn3c2NCc2ccccc2)cc1OC (stereo unspecified) | 6.5µM* | ? | i | ? | ?
N=c1oc2cc(O)ccc2cc1C(=O)Nc1ccc(Cl)cc1 | 1.6µM* | ? | ? | 2.6µM* | i
COc1ccnc(Oc2ccc(F)cc2)c1C(=O)N/C=N/OCc1ccc(Cl)cc1Cl | ? | ? | i | 2.3µM* | ?
COc1ccccc1C1c2[nH]c3ccccc3c2C[C@H]2C(=O)N(C3CCN(Cc4ccccc4)CC3)CC(=O)N12 (stereo partly specified) | 23% | 23µM* | ? | ? | i
O=C(CCc1nc2ccccc2s1)N1CCN(c2ccccc2)CC1 | 10% | -15% | i | -1% | i
Cc1cccc(NC(=O)CN(C)CC(=O)NC(c2ccccc2)c2ccccc2)c1C | 0% | 13% | i | -3% | 3.3µM*
COC(=O)c1cc(=O)nc2sc(-c3ccc(F)cc3)nn12 | -2% | 16% | i | 8% | i
Cc1cc(S(=O)(=O)N2c3ccc(F)cc3CCC2C)ccc1-n1cnnn1 (stereo unspecified) | 4% | -1% | i | -80% | i
COc1ccc(CCNCC(O)COc2ccc(OC)cc2C(C)(C)C)cc1 (stereo unspecified) | ? | -17% | i | 23µM* | i
OCC1OC(n2cnc3c(NCc4ccccc4O)ncnc32)C(O)C1O (stereo unspecified) | ? | . | ? | 2.3µM* | 10µM*
